Pf Dd2 inh = qHTS Primary assay for Inhibitors of Plasmodium falciparum Dd2 growth in vitro; P. falciparum Dd2 growth, SYBR Green, 72 h; Potency, µM (top dose mostly 28.9 µM), usual class: inhibitors; AID 1347417, 2020; actives 4.3% (n = 120,000); active = well fitted inhibition curve with a large enough effect; also: nearly all actives have a fitted effect of over 65% in size
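Infected erythrocytes (Dd2, 0.3% parasitemia, 2.5% hematocrit final) are added to compound in RPMI-1640/Albumax II medium, grown 72 h at 37C in low oxygen, then lysed with saponin/Triton-X containing SYBR Green and read by fluorescence.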
Hits are given with their value; . = inactive; [ ] = another dose, or the depositor's remark. This is one part of a sample in which hits are shown more often than they occur.

SMILES	Pf Dd2 inh
CCOC(=O)c1cc(-c2ccc(C)cc2)n(CC(=O)Nc2cccc(C(C)=O)c2)c1C	.
CCc1ccccc1NC(=O)CSc1nc(-c2cccc(Cl)c2)nc2c1Cc1c(CO)cnc(C)c1O2	.
CNc1nccnc1-c1ccccc1S(=O)(=O)NC(C)(C)C	.
CCc1ccccc1N(C)C(=O)c1cc2c(Cl)nc3ccc(C)cc3c2s1	.[5.79 µM]
O=C(O)[C@@H]1CN(Cc2ccccc2)C[C@@H]1C(=O)N1CCN(c2ccccn2)CC1	.
Fc1cccc(-n2cc(CN3CCCC4(CCOC4)C3)cn2)c1 (stereo unspecified)	.
COC1CCN(C(=O)c2cnc3c(c2)N([S+](=O)([O-])c2cccnc2)CCC3)CC1	.
Cc1cccc(C(=O)N2CCc3nnc([C@@H]4C[C@@H](O)CN4C(C)C)n3CC2)c1	.
C=CCN(C)C(=O)C[C@@H]1c2nc(NC(=O)c3cccs3)sc2C[C@@H]2[C@](C)(CO)[C@H](O)CC[C@]21C	11.2µM
O=C(C1CCCC1)N1CCC(c2nc(C3CCOCC3)no2)C1 (stereo unspecified)	.
Cc1ccccc1Cn1cc(-c2ccncc2)cc1C(=O)O	.
OCC1CN(Cc2ccc(F)cc2Cl)CC12CCNCC2 (stereo unspecified)	.
O=C(N[C@H]1CCN2C(=O)N(c3cccc(C(F)(F)F)c3)C(=O)[C@@H]2C1)c1ccncc1	.
COCC(=O)N1CCC(Oc2ccccc2C(=O)N2CCN(C)C(=O)[C@@H]2C)CC1	.
C=CCC1(CO)CCCN(C(=O)Cc2ccc(CO)cc2)C1 (stereo unspecified)	.
CCc1nc2c(c(-c3ccc(OC)cc3)n1)CN(C(=O)c1ccc(OC)cc1)CC2	.
O=C(Cn1ncc2c3ccccc3n(Cc3ccccc3F)c2c1=O)NCCc1ccc(Cl)cc1	.
CC(C)CCN1CCCC(COc2ccccc2C(=O)NC2CC2)C1 (stereo unspecified)	.
CC(C)CNc1ccc2c(n1)C(C)(C(=O)N1CCC1)CN(Cc1ccccc1)C2 (stereo unspecified)	.
Cc1cnc(C(=O)NCC(=O)N2CCCCCCNC(=O)CC2c2ccccc2)cn1 (stereo unspecified)	.
COc1ccc(C)cc1NC(=O)c1ccc2c(c1)N(Cc1cccc(Cl)c1)C(=O)c1ccccc1S2=O (stereo unspecified)	7.9µM
COc1cc([C@@H]2c3cc4c(cc3[C@H](O)[C@@H](CO)[C@@H]2C(=O)NCC2CC2)OCO4)cc(OC)c1OC	.
C=CCc1ccccc1OCCN(C)Cc1nc(C)ccc1O	8.9µM
CC(=O)N1CCC([C@@H]2CN(Cc3cccc(C#N)c3)C[C@H]2CO)CC1	.
O=C(Nc1ccc(Cl)nc1)c1cccn2nccc12	.
SMILES	Pf Dd2 inh
CCOc1ccc(NC(=O)CN2CCN(Cc3ccccc3)S2(=O)=O)cc1	5.6µM
CCc1nc2c(c(-c3ccc(OC)cc3)n1)CCN(C(=O)c1ccc(OC)cc1)CC2	.
O=C(c1cncc(Br)c1)N1CCC(CCOc2ccccc2F)C1 (stereo unspecified)	.
COc1ccc(Cl)cc1NC(=O)CCC1CCCN(C(=O)CCCn2cncn2)C1 (stereo unspecified)	.
COc1cccc(-c2cc(C3CCN(C(=O)Nc4ccccc4OC)CC3)[nH]n2)c1	.
COc1ccc(C(=O)N[C@@H]2CCC[C@@H]2C(=O)NCCCN2CCCc3ccccc32)cc1	11.2µM
O=C(Nc1ccccc1)O[C@@H]1CO[C@H]2[C@@H]1OC[C@@H]2NC(=O)c1ccc(C(F)(F)F)cc1	.
O=C(NCCc1ccccc1)C1CCN(C(=O)c2ncn3c2COC(c2ccc(F)cc2)C3)CC1 (stereo unspecified)	.
Cc1n[nH]c(C)c1CN1CCc2nn(C)c(=O)n2CC1	.
CCOc1ccc(NC(=O)Cn2c(=O)n(CCc3ccccc3)c(=O)c3c4c(sc32)CCCC4)cc1	.
O=C(O)C1c2ccccc2C(=O)N(Cc2ccccc2)C12CCCC2 (stereo unspecified)	.
Cc1ccc(C)c(Cn2c3ccccc3c3cnn(CC(=O)NC(C)c4ccccc4)c(=O)c32)c1 (stereo unspecified)	.
O=C(CSCc1ccc(F)cc1)N1CCc2c([nH]c3ccccc23)C1c1ccc(Cl)cc1 (stereo unspecified)	.
Fc1ccc(CN2CCOC[C@H]2c2ncc(-c3ccc(Cl)s3)[nH]2)cc1	11.2µM
CCc1nc2c(c(-c3ccc(Cl)cc3)n1)CN(C(C)=O)CC2	.
COc1ccc(-c2ccc(NS(=O)(=O)c3ccc(F)c(C(F)(F)F)c3)cc2)nn1	.
COc1cc2c(cc1-c1cccc(NC(C)=O)c1)NC(=O)C21CCN(C(C)=O)CC1	.
Cc1cccc(C(=O)NCc2nnc3cc(-c4nc(C(C)C)no4)ccn23)c1	10µM
Cc1cccc(-c2nc3c4ccccc4nc(NCc4ccc(F)cc4)n3n2)c1	.
COc1ccc(Cl)c2sc(NC(=O)c3ccc(S(=O)(=O)N4CCCC4)cc3)nc12	.
CCc1ccc(NC(=O)C2CCC(CNS(=O)(=O)c3ccc4c(c3)CC(C)N4C(C)=O)CC2)cc1 (stereo unspecified)	10µM
Cc1nc(-c2c3n(c(=O)n(CC(=O)NCc4ccccc4)c2=O)CCCCC3)no1	.
CCCN1C(=O)c2[nH]nc(-c3ccccc3O)c2C1c1cccc(OCc2ccccc2)c1 (stereo unspecified)	4.5µM
Cc1ccc(C(=O)N2CCc3sc(C(=O)O)cc3C2)cc1	.
COc1ccc(Cn2c(SCc3ccc(C(=O)NCCc4ccccc4)cc3)nc3cccnc32)cc1	13µM
SMILES	Pf Dd2 inh
CCc1nc2c(c(-c3ccc(Cl)cc3)n1)CN(Cc1ccc(N(C)C)cc1)CC2	8.91µM
Cc1ccc(CN2CCC3(CC2)C(C(=O)O)CC(=O)N3C)o1 (stereo unspecified)	.
CCc1nc2c(c(-c3ccc(OC)cc3)n1)CCN(Cc1ccsc1)CC2	.
COCCN1C(=O)c2ccccc2C(C(=O)Nc2ccc(C(N)=O)cc2)C12CCCCC2 (stereo unspecified)	.
COCCOC1CCOC2(CCN(C(=O)COc3ccccc3)CC2)C1 (stereo unspecified)	11.2µM
COc1ccc(C2=NOC3(CCCN(C(=O)c4ccc5c(c4)OCO5)C3)C2)cc1 (stereo unspecified)	.
COc1ccc(-c2cc(N3CCCN(C(=O)Cc4ccccc4Cl)CC3)n[nH]2)cc1	.
CN1C[C@H](O)C[C@H]1c1nnc2n1CCN(Cc1ccccc1)C2	.
CCOc1ccc(Br)cc1S(=O)(=O)Nc1cccc(-c2ccc(OC)nn2)c1	.
O=S(=O)(c1ccccc1)c1nc(-c2cccs2)oc1SCc1ccc(F)cc1	.
CN(C)C[C@@H]1CN(c2ccccn2)C[C@H]1NC(=O)c1cnco1	.
CCc1ccc(CN(Cc2ccco2)c2cnc(S(C)(=O)=O)nc2C(=O)Nc2cccc(C)c2)cc1	11µM
COc1cccc2c1OCC(C(=O)N1C[C@@H]3[C@H](C1)[C@H]1CC[C@@H]3O1)C2 (stereo partly specified)	.
CCOC(=O)c1ccc(NC(=O)C2CCCN(c3cnccn3)C2)cc1 (stereo unspecified)	.
COc1ccc(Cn2c(=O)c3ccnn3c3ccc(C(=O)NCc4cccnc4)cc32)cc1	.
